From PubChem BioAssay AID1851 (National Center for Advancing Translational Sciences (NCATS), 2009) come the findings set out here.

As usually defined, the AC50 is the concentration giving half of the maximal activity seen.

SMILES strings stand for the structures. Out of some 16,000 compounds screened, about 5,700 (36%) were called active. Not shown: some 24% with an inconclusive outcome. Some of the results follow. A number with no mark means an inactive call. Calls come from the whole dose curve; as a rule, active = well fitted curve in the direction sought with a large enough effect; inconclusive = small, poorly fitted or top-dose-only effect, or effect the other way; inactive = no such curve, though single readings can be large or run the other way.
% is set by controls: 0 for no effect and ±100 for the full control effect.

For the test, the target named is Cytochrome P450 1A2 (Homo sapiens) (UniProt P05177). The experiment in a line: Cytochrome panel assay with activity outcomes. The note with it: recombinant CYP, pro-luciferin dealkylation, luminescence, p450-cyp1a2; series mostly up to 57.1 µM.
Cytochrome P450 1A2 (Homo sapiens), sequence (P05177 whole entry, looked up): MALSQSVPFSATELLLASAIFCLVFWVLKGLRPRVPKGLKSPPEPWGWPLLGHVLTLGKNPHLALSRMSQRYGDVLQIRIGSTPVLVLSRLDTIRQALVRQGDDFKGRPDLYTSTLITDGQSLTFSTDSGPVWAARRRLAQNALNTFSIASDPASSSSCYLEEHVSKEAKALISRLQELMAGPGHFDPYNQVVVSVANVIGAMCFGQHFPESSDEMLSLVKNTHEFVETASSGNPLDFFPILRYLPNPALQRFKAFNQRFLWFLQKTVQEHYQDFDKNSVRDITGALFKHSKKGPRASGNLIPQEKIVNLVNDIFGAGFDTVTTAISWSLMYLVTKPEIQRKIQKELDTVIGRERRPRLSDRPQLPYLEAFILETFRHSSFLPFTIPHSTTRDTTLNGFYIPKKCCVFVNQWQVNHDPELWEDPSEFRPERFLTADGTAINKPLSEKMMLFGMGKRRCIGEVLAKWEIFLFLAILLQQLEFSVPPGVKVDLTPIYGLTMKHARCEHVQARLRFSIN
For the molecule `Fc1ccc(CSc2ncnc3sc4c(c23)CCCC4)cc1`, the AC50 was 4.47 µM (active).

With `COc1ccccc1CNc1cc(-c2cccnc2)ncn1`, the half-maximal activity concentration (AC50) is 1 µM (active).

For `COc1ccc(NC(=O)N2CC[C@@]3(CCCNC3)C2)cc1`, the AC50 result was “inactive”.

For the molecule `C=CCSc1ncccc1C(=O)NCc1ccc(C)cc1`, the AC50 was 0.794 µM (active).

For the molecule `Nc1c2c(=O)oc(-c3ccccc3)cc2nn1-c1ccccc1`, the AC50 was 2.24 µM (active).

`CC(C)NC[C@@H](O)c1ccc(O)c2ncccc12`: the activity, negative = inhibition is -12.1% [at 2.29 µM].

For `COCCn1c(=O)c(-c2ccc(OC)cc2)nc2cnc(OC)nc21`, the half-maximal activity concentration (AC50) is 3.16 µM (active).

Turning to `Cc1cc(N)c2cc(NC(=O)Nc3ccc4nc(C)cc(N)c4c3)ccc2n1`, the activity, negative = inhibition is -1.54% [at 11.4 µM].

`O=C(O)/C(=C\c1ccccc1)Cc1ccccc1`: the activity, negative = inhibition was -18.4% [at 11.4 µM].

In the case of `Cc1ccc(CCN2CC(C(=O)NCCCN(C)Cc3ccccc3)CC2=O)cc1` (stereo not drawn), the AC50 result was “inactive”.

In the case of `OCCNc1ncnc2c1ncn2[C@@H]1O[C@@H](CO)[C@H](O)[C@@H]1O`, the activity, negative = inhibition was -20.3% [at 11.4 µM].

As for `CN1CCN(c2ncc3nc(-c4ccc(Cl)cc4)c(=O)n(Cc4cccs4)c3n2)CC1`, the half-maximal activity concentration (AC50) is 10 µM (active).

With `O=C(c1ccccc1)N(Cc1ccco1)C1CCS(=O)(=O)C1` (stereo not drawn), the AC50 entry was “inactive”.

As to `Cc1ccc(S(=O)(=O)N(CC(=O)N/N=C/c2ccc(F)cc2)c2cccc3cccnc23)cc1`, the AC50 result was “inactive”.

On to `CC(=O)N1CCC2(CC1)CCN(c1ccc(-c3ccccc3)cc1)CC2`, for which the AC50 was 10 µM (active).

Consider `CS(=O)(=O)Nc1cccc(-c2cncnc2NCc2cccnc2)c1`, for which the half-maximal activity concentration (AC50) is 15.8 µM (active).

For `O=C1[C@H]2[C@H]3[C@H](O)[C@H](O)C/C(=N/OCc4ccccc4)[C@H]3CC[C@@H]2C(=O)N1C[C@@H]1CCCO1`, the activity, negative = inhibition was -4.81% [at 11.4 µM].

As to `FC(F)(F)c1ccccc1-c1nccc(NCc2cccs2)n1`, the AC50 is 1.26 µM (active).

`CCOc1ccc(NC(=S)N(Cc2ccc(N(C)C)cc2)Cc2ccco2)cc1`: the AC50 is 1.26 µM (active).

Take `COc1ccccc1CN1CCCC2(CCNCC2)C1`: the AC50 result was “inactive”.

Regarding `CCC(C)(C)n1nnnc1C(C(C)C)N(Cc1ccco1)Cc1cc2cc3c(cc2[nH]c1=O)OCO3` (stereo not drawn), the concentration at half-maximal activity (AC50) is 14.1 µM (active).

`Cc1[nH]nc(-c2ccc(O)cc2O)c1-c1ccc(Cl)cc1`: the AC50 was 2.24 µM (active).

For the molecule `O=C(c1cc(-c2ccc(Cl)cc2Cl)on1)N1CCN(C(=O)c2ccco2)CC1`, the concentration at half-maximal activity (AC50) is 15.8 µM (active).

For the molecule `CNC(=S)N1CCN(c2cccc(OC)c2)CC1`, the AC50 was 15.8 µM (active).

As to `COc1ccc([C@H]2Sc3ccccc3N(CCN(C)C)C(=O)[C@H]2OC(C)=O)cc1`, the AC50 entry was “inactive”.

Consider `CCCC[C@H]1C[C@@H]1[C@@H]1N(P(=O)(c2ccccc2)c2ccccc2)[C@](CO)(c2ccccc2)CC12CC2`, for which the AC50 result was “inactive”.

With `CC1=CC(C)(C)NC(=S)N1c1cccc(C)c1`, the AC50 entry is “inactive”.

Take `Cc1[nH]c2ccccc2c1-c1cc(-c2cc(-c3c(C)[nH]c4ccccc34)on2)no1`: the AC50 is 0.398 µM (active).
